High-throughput results as filed in PubChem BioAssay.
Sampled rows, rich in hits. Any-hit rate of the full collection: about 6.8%.
Pf Dd2 inh = P. falciparum Dd2 growth inhibition; SYBR Green, 72 h; hits give low values; activity change, % at 10 µM; 2.3% of 94,000 active; AID 1159554; in the data active = activity change below about -80%; inconclusive = no clear call, values can overlap the other calls
T cruzi growth-1 = inhibitors of T. cruzi proliferation. AID 624255. T. cruzi beta-gal in NIH3T3, GalScreen luminescence, 90 h. inhibition, % at 8.34 µM. 5.9% of 77,000 active;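 active = mean inhibition above about 93%, with at least 55% of replicates each passing it, limit read from the data, passing the limit was not always enough; inconclusive = only one of those two conditions holds; inactive = neither condition holds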
C diff growth = C. difficile growth inhibition; Clostridium difficile clinical isolate growth, OD600, 24 h; hits give low values; growth activity, negative = inhibition, % at 16 µg/mL (by protocol); 0.25% of 86,000 active;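 active = mean growth activity at or below -80% and every replicate also at or below -80%; inconclusive = mean at or below -80% but some replicate above -80%; inactive = mean growth activity above -80%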
T cruzi growth-2 = Trypanosoma cruzi proliferation inhibition | inhibition, % at 8.35 µM | shares compounds with T cruzi growth-1 | AID 651739 | 72% of 5,600 active | T. cruzi beta-gal in NIH3T3, GalScreen luminescence, 90 h;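 active = mean replicate inhibition above about 95% and at least 55% of replicates individually reaching it, limit read from the data; inconclusive = only one of the two criteria is met; inactive = neither criterion is met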
T cruzi growth-3 = blocks T. cruzi growth in NIH3T3 host cells; inhibition, % at 2.09 µM; 21% of 5,600 active; T. cruzi beta-gal in NIH3T3, GalScreen luminescence, 90 h; shares compounds with T cruzi growth-1; AID 651740;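 active = mean inhibition above about 95%, with at least 55% of replicates also reaching it, limit read from the data; inconclusive = meets just one of the two conditions; inactive = meets neither condition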
NIH3T3 tox = kills mouse NIH/3T3 fibroblasts | shares compounds with T cruzi growth-1 | NIH/3T3 viability, CellTiter-Glo ATP luminescence, 90 h | 14% of 5,600 active | cytotoxicity (signal decrease), % at 8.35 µM;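 active = mean signal decrease across replicates above about 35% based on untreated-well scatter, with enough replicates individually passing, limit read from the data; inconclusive = no rule stated though some were filed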
NIH3T3 tox 2 = NIH/3T3 (mouse) viability loss | shares compounds with T cruzi growth-1 | NIH/3T3 viability, CellTiter-Glo ATP luminescence, 90 h | inhibition, % at 24.9 µM | 56% of 5,600 active | AID 651744;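 active = mean loss of cell viability signal at or above a set limit, and enough replicates individually reaching it; inconclusive = meets only the mean limit or only the replicate share; inactive = meets neither condition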
Of the large screens only hits and unclear results are named; the others gave an inactive call (follow-up assays come after a bar, where shown).

Cc1cccc(S(=O)(=O)N2CC[C@@H]3[C@H](CO)N(C)c4ccc(-c5cccc(C#N)c5)cc4[C@@H]32)c1	none
C[C@@H]1CN([C@H](C)CO)C(=O)c2c(c3ccccc3n2C)-c2ccccc2CO[C@@H]1CN(C)CC1CC1	none (no result: C diff growth)
C/C=C/c1ccc2c(c1)O[C@H](CN(C)S(=O)(=O)c1ccccc1OC)[C@H](C)CN([C@@H](C)CO)S2(=O)=O	none (no result: Pf Dd2 inh)
COc1ccc(C#Cc2cnc3c(c2)C(=O)N([C@H](C)CO)C[C@H](C)[C@H](CN(C)Cc2ccccc2)O3)cc1OC	none
O=C(C[C@@H]1CC[C@@H](NS(=O)(=O)c2ccccc2)[C@@H](CO)O1)NCc1ccc(Cl)c(Cl)c1	none
CCNC(=O)c1cc2c(c(-c3cccc(-c4cc5ccccc5o4)c3)n1)[C@@H](CCO)N(C(=O)NC(C)C)C2	none (no result: T cruzi growth-1)
Cc1ccc(S(=O)(=O)Nc2ccc3c(c2)C(=O)N([C@H](C)CO)C[C@H](C)[C@@H](CN(C)Cc2ccc4c(c2)OCO4)OCCCC[C@H](C)O3)cc1	T cruzi growth-1 102 | T cruzi growth-2 108 | T cruzi growth-3 inactive | NIH3T3 tox inactive | NIH3T3 tox 2 84
CO[C@H](CN(C)S(=O)(=O)c1cccc(Cl)c1)[C@@H](C)CN([C@H](C)CO)S(=O)(=O)c1ccc(Cl)cc1	none (no result: C diff growth)
CC(C)NC(=O)N1[C@H](C#N)[C@@H](c2ccc(C#CC3CCCCC3)cc2)[C@H]1CO	none
C[C@H](CO)N1C[C@H](C)[C@@H](CN(C)C(=O)Nc2cccc3ccccc23)OCCCC[C@H](C)Oc2ccc(NC(=O)c3ccccc3)cc2C1=O	none
C[C@H](CO)N1C[C@H](C)[C@@H](CN(C)CC2CCCCC2)Oc2ccc(NC(=O)Nc3ccc4c(c3)OCO4)cc2CC1=O	none
CCCC#Cc1ccc([C@@H]2[C@H](C#N)N(C(=O)CN3CCOCC3)[C@H]2CO)cc1	T cruzi growth-1 99.4 | T cruzi growth-2 inactive | T cruzi growth-3 inactive | NIH3T3 tox inactive | NIH3T3 tox 2 inactive
C[C@@H]1CN([C@H](C)CO)C(=O)c2cccc(NC(=O)Nc3ccc(C(F)(F)F)cc3)c2O[C@@H]1CN(C)Cc1ccc2c(c1)OCO2	none
C[C@@H]1CCCCO[C@@H](CN(C)Cc2ccncc2)[C@H](C)CN([C@@H](C)CO)C(=O)c2cc(NC(=O)Nc3ccc4c(c3)OCO4)ccc2O1	none
CCCC#Cc1ccc2c(c1)O[C@@H](CN(C)C(=O)c1ccncc1)[C@@H](C)CN([C@H](C)CO)S2(=O)=O	T cruzi growth-1 109.7 | T cruzi growth-2 97.1 | T cruzi growth-3 inactive | NIH3T3 tox inactive | NIH3T3 tox 2 36.5
C[C@@H]1CCCCO[C@H](CN(C)S(=O)(=O)c2ccc(Cl)cc2)[C@H](C)CN([C@H](C)CO)C(=O)c2cc(NC(=O)c3ccncc3)ccc2O1	T cruzi growth-1 101 | T cruzi growth-2 100 | T cruzi growth-3 inactive | NIH3T3 tox 38 | NIH3T3 tox 2 inactive
C[C@H](CO)N1C[C@H](C)[C@@H](CN(C)Cc2cccnc2)Oc2cc(C#CC3CCCCC3)ccc2S1(=O)=O	none (no result: C diff growth)
CC(=O)N(C)C[C@@H]1Oc2cc(C#Cc3ccccn3)ccc2S(=O)(=O)N([C@H](C)CO)C[C@@H]1C	none
Cn1cnc(S(=O)(=O)N2C[C@H](O)COC[C@H]3O[C@@H](CC(=O)NCc4cccc(F)c4)CC[C@@H]32)c1	none (no result: Pf Dd2 inh)
CCC(=O)N1CC2(C1)CN(Cc1cc(F)ccc1F)[C@H](CO)c1c2c2ccc(OC)cc2n1C	none (no result: T cruzi growth-1)
COCc1cn(CC[C@@H]2CC[C@@H](NC(=O)c3ccncc3)[C@H](CO)O2)nn1	none (no result: C diff growth)
C[C@@H]1CCCCO[C@H](CN(C)Cc2ccc(C(F)(F)F)cc2)[C@H](C)CN([C@H](C)CO)C(=O)c2cc(NC(=O)CCC(F)(F)F)ccc2O1	none
CCCC#Cc1ccc2c(c1)O[C@H](CN(C)Cc1cncnc1)[C@H](C)CN([C@H](C)CO)S2(=O)=O	none
Cc1ccc(S(=O)(=O)N(C)C[C@H]2Oc3cc(C#CC4CCCC4)ccc3S(=O)(=O)N([C@@H](C)CO)C[C@H]2C)cc1	T cruzi growth-1 123.2 | T cruzi growth-2 inactive | T cruzi growth-3 111.5 | NIH3T3 tox inactive | NIH3T3 tox 2 46.3
COc1ccc(CN(C)C[C@@H]2Oc3ccc(NC(=O)Nc4ccc5c(c4)OCO5)cc3C(=O)N([C@H](C)CO)C[C@H]2C)cc1	none
